NS1 function inh = qHTS Assay for Inhibitors of Influenza NS1 Protein Function; hit rate 0.4% among 270,000; AID 2326, 2010; Potency, µM (highest dose often 46.1 µM); calls by dose curve; note: actives are rising curves; nearly all actives have a fitted effect of over 50% in size
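S. cerevisiae expressing influenza A NS1, grown in glucose, washed, then diluted 1:100 into pH 6.0 -URA galactose medium with 23 nl compound. Growth recovery read as OD600; NS1-free strain serves as control.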
CHX counter = Cycloheximide Counterscreen for Small Molecule Inhibitors of Shiga Toxin; hit rate 12% among 300,000; AID 2314, 2010; cell reporter, cycloheximide protein synthesis inhibition counterscreen; max response, %; in the data active = max response mostly above about 13%, no sharp cut-off; inactive = mostly below about 14%; note: read at 38.3 µM for the half of the compounds with a filed dose
Sm TGR block = qHTS Assay for the Inhibitors of Schistosoma Mansoni Peroxiredoxins; purified TGR, DTNB reduction, TNB absorbance 405 nm; Schistosoma mansoni thioredoxin glutathione reductase (TGR), Q962Y6; hit rate 3% among 360,000; Potency, µM (series often up to 114 µM), most hits filed as inhibitors; note: nearly all actives have a fitted effect of over 60% in size
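TGR 20 nM + NADPH 100 uM (dispensed conc.), cpd preinc 15 min RT; start with NADPH (500 uM addition) then DTNB (15 mM addition). Kinetic TNB absorbance, 405 nm filter. Four-parameter Hill fit across titration.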
Pf growth 96h = Primary qHTS for delayed death inhibitors of the malarial parasite plastid, 96 hour incubation; P. falciparum luciferase reporter growth, 96 h; Potency, µM (titrated, usually from 28.7 µM), actives largely listed as inhibitors; hit rate 6.9% among 320,000; AID 504834, 2011
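Parasite growth measured via integrated firefly luciferase reporter in P. falciparum. Infected erythrocytes at 2% hematocrit, 0.05% parasitemia final were treated 96 hours at 37 C under 5% CO2, and luminescence was read.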
Shiga inhibitor = A qHTS for Small Molecule Inhibitors of Shiga Toxin; Vero cells, Shiga toxin protein synthesis inhibition reporter; inhibition, % at 38.7 µM; hit rate 9.2% among 290,000; AID 2315, 2010; in the data active = inhibition mostly above about 28%, no sharp cut-off; inactive = mostly below about 43%
Pf growth 48h = Primary qHTS for delayed death inhibitors of the malarial parasite plastid, 48 hour incubation. Potency, µM (series often up to 28.7 µM), actives largely listed as inhibitors. P. falciparum luciferase growth in erythrocytes, 48 h. hit rate 5.9% among 310,000
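Here the parasites carry a stable luciferase gene and grow inside erythrocytes in Albumax-based RPMI medium with compound for one erythrocytic cycle. Activity is scored as loss of luminescent signal.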
Numbers stand for hits; [ ] = remark or other dose. This is a sample that favours compounds with a hit; in the whole collection about 21% have one here. Unless noted, calls come from the whole dose curve; as a rule, active = well fitted curve in the direction sought with a large enough effect; inconclusive = small, poorly fitted or top-dose-only effect, or another doubt; inactive = no such curve, though single readings can be large; an effect the other way counts as inactive or inconclusive.

Results for CC(C)CN1C(=O)c2ccc(C(=O)Nc3ccccn3)cc2C1=O ?
NS1 function inh: inactive; CHX counter: 34; Sm TGR block: inactive; Pf growth 96h: inactive; Shiga inhibitor: inactive; Pf growth 48h: inactive

How did CC(C)CC(=O)N1CCN(S(=O)(=O)c2ccc(Cl)cc2)CC1 do in these assays?
NS1 function inh: inactive; CHX counter: inactive; Sm TGR block: inactive; Pf growth 96h: inconclusive; Shiga inhibitor: inactive; Pf growth 48h: inactive

How did C/C(=N\NC(=O)c1cc(-c2ccc(C)s2)[nH]n1)c1ccncc1 do in these assays?
NS1 function inh: inactive; CHX counter: inactive; Sm TGR block: inactive; Pf growth 96h: inactive; Shiga inhibitor: inactive; Pf growth 48h: inconclusive

What do the screens show for `CCOC(=O)c1c(C)c(C(=O)Nc2ccccc2)c(C)n1CC`?
NS1 function inh: inactive; CHX counter: 24; Sm TGR block: inactive; Pf growth 96h: 4.7µM; Shiga inhibitor: 32; Pf growth 48h: inconclusive

Results for COc1ccc(CCN(C)C(=O)COc2ccc(N(C)S(=O)(=O)c3ccc(C)cc3)cc2)cc1OC ?
Sm TGR block: inactive; Pf growth 96h: 10µM; Pf growth 48h: 9.3µM

What do the screens show for `CCN1CCN(c2ncc3c(n2)CCN(CC(C)C)C3)CC1`?
Sm TGR block: inactive

What do the screens show for `O=S1(=O)N=C(N/N=C/C=C/c2ccccc2)c2ccccc21`?
NS1 function inh: inactive; CHX counter: inactive; Sm TGR block: inactive; Pf growth 96h: 13µM; Shiga inhibitor: inactive; Pf growth 48h: inconclusive

What do the screens show for `Cc1ccc(NC(=O)Cn2nnc(C(=O)Nc3ccc(C)c(C)c3)c2N)cc1`?
NS1 function inh: inactive; CHX counter: 15; Sm TGR block: inactive; Pf growth 96h: 9.3µM; Shiga inhibitor: inactive; Pf growth 48h: inactive

What do the screens show for `CCN(CC)C(=O)CSc1nc2cccnc2n1-c1ccccc1OC`?
NS1 function inh: inactive; CHX counter: inactive; Sm TGR block: inactive; Pf growth 96h: inconclusive; Shiga inhibitor: inactive; Pf growth 48h: inactive

Results for CC(C)Oc1cccc(C(=O)C2CCCN(C(=O)c3ccnn3C)C2)c1 (stereo unspecified) ?
NS1 function inh: inactive; CHX counter: inactive; Sm TGR block: inactive; Pf growth 96h: inactive; Shiga inhibitor: inactive; Pf growth 48h: inactive

How did O=C(Nc1cc(NC(=O)c2ccccc2F)ccc1Cl)c1ccccc1 do in these assays?
NS1 function inh: inactive; CHX counter: inactive; Sm TGR block: inactive; Pf growth 96h: inactive; Shiga inhibitor: inactive; Pf growth 48h: inactive

What do the screens show for `COc1cccc(NC(=O)Cc2ccccc2)c1`?
NS1 function inh: inactive; CHX counter: inactive; Sm TGR block: inactive; Pf growth 96h: inconclusive; Shiga inhibitor: inactive; Pf growth 48h: inactive

How did COc1cc(C=O)ccc1OCC(=O)Nc1ccc2c(c1)OCO2 do in these assays?
NS1 function inh: inactive; CHX counter: 20; Sm TGR block: inactive; Pf growth 96h: inconclusive; Shiga inhibitor: 44; Pf growth 48h: inactive

What do the screens show for `CC(C)(C)SCCNC(=O)c1ccc(CN2CCc3ccccc3C2)cc1`?
NS1 function inh: inactive; CHX counter: 44; Sm TGR block: inactive; Pf growth 96h: inactive; Shiga inhibitor: 54; Pf growth 48h: inactive

How did CN(C(=O)c1ccc2c(c1)C(=O)N(CCC1=CCCCC1)C2=O)C1CCCCC1 do in these assays?
NS1 function inh: inactive; CHX counter: inactive; Sm TGR block: inactive; Pf growth 96h: 10.4µM; Shiga inhibitor: inactive

How did NC(CCC(=O)N[C@@H](CS)C(=O)NCC(=O)O)C(=O)O (stereo partly specified) do in these assays?
Pf growth 96h: 3µM; Pf growth 48h: 2.1µM

What do the screens show for `Cc1ccc(C)c(N2CCN(C(=O)CCn3c(=O)c4cccn4c4cccnc43)CC2)c1`?
Sm TGR block: inactive

What do the screens show for `CC1CCCN(C(=O)CSc2nnc(-c3c[nH]c4ccccc34)o2)C1` (stereo unspecified)?
NS1 function inh: inactive; CHX counter: 35; Sm TGR block: inactive[11.4 µM]; Pf growth 96h: inconclusive; Shiga inhibitor: inactive

Results for Cc1ccc(-n2cc(C(=O)c3ccc4ccccc4c3O)cn2)cc1 ?
NS1 function inh: inactive; CHX counter: inactive; Sm TGR block: inactive; Pf growth 96h: inactive; Shiga inhibitor: inactive; Pf growth 48h: inactive

How did Cc1ccc(C2/C(=C(/O)c3ccccc3)C(=O)C(=O)N2CCN2CCOCC2)o1 (stereo unspecified) do in these assays?
NS1 function inh: inactive; CHX counter: inactive; Sm TGR block: 45µM; Pf growth 96h: inactive; Shiga inhibitor: inactive; Pf growth 48h: inactive

How did O=C(NCc1ccc(F)cc1)c1c2c(nc3ccccc13)CCC2 do in these assays?
CHX counter: inactive; Sm TGR block: inactive; Pf growth 96h: inactive; Shiga inhibitor: inactive; Pf growth 48h: inactive

Results for Cc1cccc(NC(=S)Nc2cccc3ccccc23)c1 ?
NS1 function inh: inactive; CHX counter: 32; Sm TGR block: inactive; Pf growth 96h: inconclusive; Shiga inhibitor: 95; Pf growth 48h: 10µM

Results for O=C(Nc1nc2cc3c(cc2s1)OCCO3)c1cccc(N2C(=O)CCC2=O)c1 ?
NS1 function inh: inactive; CHX counter: 20.6; Sm TGR block: inactive; Pf growth 96h: inactive; Shiga inhibitor: 35.7; Pf growth 48h: inactive

How did CCOC(=O)CN1C=C(c2ccc3ccccc3n2)C(C[N+](=O)[O-])c2ccccc21 (stereo unspecified) do in these assays?
NS1 function inh: inactive; CHX counter: 11; Sm TGR block: inactive; Pf growth 96h: inactive; Shiga inhibitor: inactive

Results for CCn1c(C)c(P(c2ccccc2)c2ccccc2)[n+]2ccccc12 ?
CHX counter: inactive; Sm TGR block: inactive; Pf growth 96h: 8.3µM; Shiga inhibitor: inactive; Pf growth 48h: 1.5µM

What do the screens show for `CCc1c(C)sc(NC(=O)C2CCCO2)c1C#N` (stereo unspecified)?
NS1 function inh: inactive; CHX counter: 16.8; Sm TGR block: inactive; Pf growth 96h: inactive; Shiga inhibitor: inactive; Pf growth 48h: inactive

Results for O=C(NCc1ccccc1Cl)c1cc2c(s1)CS(=O)(=O)C2 ?
NS1 function inh: inactive; CHX counter: inactive; Sm TGR block: inactive; Pf growth 96h: inactive; Shiga inhibitor: inactive; Pf growth 48h: inactive

Results for COC(=O)c1cc(NC(=O)CN2CCc3cc4c(cc3C2)OCCCO4)cc(C(=O)OC)c1 ?
NS1 function inh: inactive; CHX counter: inactive; Sm TGR block: inactive; Pf growth 96h: 9.3µM; Shiga inhibitor: inactive; Pf growth 48h: inactive

How did COc1ccccc1CNC(=O)C1Cc2cc(S(=O)(=O)N3CCCCC3)ccc2N1C(C)=O (stereo unspecified) do in these assays?
NS1 function inh: inactive; CHX counter: inactive; Sm TGR block: inactive; Pf growth 96h: inconclusive; Shiga inhibitor: inactive; Pf growth 48h: inactive

Results for O=C(CN1C(=O)CCn2nc(-c3ccccc3)cc21)NCc1ccc(F)cc1 ?
Sm TGR block: inactive

How did Cc1ccc(C(=O)NNC(=S)NC(=O)COc2ccccc2)cc1 do in these assays?
NS1 function inh: inactive; CHX counter: inactive; Sm TGR block: inactive; Shiga inhibitor: inactive; Pf growth 48h: inactive

What do the screens show for `O=C(Cc1cccc(F)c1)Nc1ccc2c(c1)CCC2`?
NS1 function inh: inactive; CHX counter: 18; Sm TGR block: inactive; Pf growth 96h: inactive; Shiga inhibitor: 76; Pf growth 48h: inactive

How did CC(C)CCn1c(SCC(=O)NC2CCS(=O)(=O)C2)nc2cc(Cl)ccc2c1=O (stereo unspecified) do in these assays?
Sm TGR block: inactive; Pf growth 96h: inactive; Pf growth 48h: inactive
